Assay [1] has as its target Lysosomal acid glucosylceramidase (Homo sapiens) (UniProt P04062). As to the kind of experiment: Glucocerebrosidase-p2 (AID 348; in the data active means potency below about 10 µM; further: potency means the concentration at half of the fitted maximal effect). The settings on record: purified GBA, blue fluorogenic substrate, 40 min. The essentials: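 Normal human glucocerebrosidase (0.2 nM) with blue fluorogenic substrate (80 uM final) in citrate/phosphate pH 5.9 with 10mM sodium taurocholate, 0.01% tween-20; 40 min RT, NaOH/glycine stop; fluorescence Ex 365/Em 440; AC50 from a titration from 0.6 nM upwards.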

Assay [2] in a line: AP1 Signaling Pathway (AID 357).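 Further: ME-180 reporter cells stimulated with EGF at its EC50 level; on the % scale 0 is the no-effect control and ±100 the full control effect.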 The settings on record: ME-180 AP-1-bla reporter, EGF-induced, beta-lactamase ratio, 5 h; at 7.69 µM (top of the series) unless noted. The essentials:
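A ratiometric CCF4 readout (405 nm excitation; 460 and 530 nm emission) quantified AP-1-driven beta-lactamase in ME-180 cells after 5 h with compound and EC50 EGF; AC50 values were derived for activators and inhibitors.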

Assay [3] deals with Cytochrome P450 1A2 (Homo sapiens) (UniProt P05177). Put plainly: p450-cyp1a2 (AID 410; calls by dose curve; further: potency means the concentration at half of the fitted maximal effect;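 on activity change, negative = inhibition: -100% = full effect of reference inhibitor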). The conditions noted are these: recombinant CYP1A2, luciferin-ME demethylation, luminescence; series mostly up to 57 µM. The essentials: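 Read-out is luminescence from luciferin produced by CYP1A2 demethylation of Luciferin-ME (100uM, at Km). Detection reagent stopped the 60 min NADPH-dependent reaction; signals were normalized to 57 uM furafylline.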

Assay [4] is described as follows: Stat Signaling Pathway (AID 446).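 Further: ME-180 cervical cancer cells given 40 pM IL-6 alongside compound; SIE-controlled beta-lactamase reporter measured as 460/530 nm FRET emission ratio; on the % scale 0 is the no-effect control and ±100 the full control effect.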 The conditions noted are these: ME-180 (cervical carcinoma) SIE beta-lactamase reporter, IL-6 stimulated, 5 h; at 7.69 µM (top of the series) unless noted. The essentials: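 Emission at 460 and 530 nm (excitation 405 nm) reports SIE-controlled beta-lactamase in ME-180 cells. Cells received compound with 40 pM IL-6 for 5 hrs at 37 C; data scaled between 300 pM IL-6 and 125 nM JAK-inhibitor controls.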

Assay [5] has as its target Glucocorticoid receptor (Homo sapiens) (UniProt P04150). Put plainly: GR-EFC Redistribution (AID 451; calls by dose curve; further: potency means the concentration at half of the fitted maximal effect). The conditions noted are these: CHO-K1 GR-EFC translocation, beta-gal luminescence, 2 h. The essentials:
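CHO-K1 cells stably expressing nuclear-localized β-gal enzyme acceptor and GR fused C-terminally to the enzyme donor fragment; ligand-driven nuclear translocation restores β-gal by complementation. Compounds titrated up to 46 uM final, 2 h at 37 °C; luminescence read.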

For assay [6], the target named is Mitogen-activated protein kinase 10 (Mus musculus) (UniProt Q61831). Put plainly: JNK3 AlphaScreen Assay (AID 530).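 Further: kinase came from lysate of stimulated human HepG2 cells; on the % scale 0 is the no-effect control and ±100 the full control effect.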 The conditions noted are these: JNK3 lysate, c-Jun phosphorylation; series mostly up to 57.1 µM. The essentials: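 Biotinylated GST-cJun(1-79) served as substrate for JNK3 in HepG2 lysates stimulated with IL-1beta and TNF-alpha. ATP was 10 uM final, pH 7.6. Ser73 phosphorylation was quantified by AlphaScreen (680 nm excitation).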
In general terms: In Alpha technology, singlet oxygen from a donor bead excites a nearby acceptor bead.

The target of assay [7] is 3',5'-cyclic-AMP phosphodiesterase 4B (Homo sapiens) (UniProt Q07343). Put plainly: qHTS Assay for Inhibitors of PDE-IV (AID 607; active means well fitted activation curve with a large enough effect in the main read-out, with a control signal flat, not every such curve was filed as active; further: % of control where 0% means no effect). The conditions noted are these: HEK293 ACTOne CNG channel cells, membrane potential fluorescence; series mostly up to 22.9 µM. The essentials:
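The readout is membrane depolarisation from a cAMP-sensing CNG channel, detected with a potential dye at ex 535/em 590. Cells were HEK293-derived (endogenous PDE-IV) at 1000 cells/well, titrated up to 22.9 uM final.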
(qHTS replaces the single test concentration by a dilution series.)

Assay [8] deals with Cytochrome P450 3A4 (Homo sapiens) (UniProt P08684). Put plainly: qHTS Assay for Activators of Cytochrome P450 3A4 (AID 885; active means well fitted curve in the direction sought with a large enough effect; an effect the other way counts as inactive or inconclusive; further: nearly all actives have a fitted effect of over 65% in size; further: potency means the concentration at half of the fitted maximal effect). The conditions noted are these: recombinant CYP3A4, Luciferin-PPXE luminescence, 60 min; series mostly up to 57.1 µM. The essentials:
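Activators are scored by enhanced luminescence from CYP3A4 conversion of luciferin-PPXE (25uM, equal to KM) to luciferin, after 60 min at RT with an NADPH-regenerating system.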

Assay [9] can be described thus: qHTS Assay for Lipid Storage Modulators (AID 1519; calls by dose curve). The conditions noted are these: Drosophila S3 cells, BODIPY lipid droplet/cell ratio, laser cytometry, cells loaded with oleic acid; for activity change, negative = inhibition: at 57.5 µM (top of the series). The essentials:
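Cells seeded at 5,000 per well were treated with compounds over a concentration series and loaded with oleic acid (400 uM, as added). Lipid droplet fluorescence (488 nm excitation, 500-530 nm channel) was read by laser-scanning cytometry and normalized to 20 uM Triacsin C.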

A short description of assay [10]: Primary qHTS for small molecule stabilizers of the endoplasmic reticulum resident proteome: Secreted ER Calcium Modulated Protein (SERCaMP) assay (AID 1508630; active means well fitted curve in the direction sought with a large enough effect; an effect the other way counts as inactive or inconclusive; further: on the % scale 0 is the no-effect control and ±100 the full control effect). The conditions noted are these: SH-SY5Y GLuc-SERCaMP (Gaussia luciferase released on ER calcium loss) secretion, thapsigargin, luminescence; series mostly up to 38.4 µM. The essentials: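 The SH-SY5Y reporter protocol was run at 3 concentrations up to 38.3 uM (primary) or 11 concentrations (follow-up): 16 h compound, 100 nM thapsigargin for 4 h, then extracellular luciferase luminescence.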

Assay [11] has as its target Cytochrome P450 3A4 (Homo sapiens) (UniProt P08684). Put plainly: qHTS Assay for Inhibitors and Substrates of Cytochrome P450 3A4 (AID 884; active means well fitted curve in the direction sought with a large enough effect; an effect the other way counts as inactive or inconclusive; further: on the % scale 0 is the no-effect control and ±100 the full control effect; nearly all actives have a fitted effect of over 50% in size). The settings on record: recombinant CYP3A4, Luciferin-PPXE luminescence; series mostly up to 57.1 µM. The essentials:
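Luminescent readout of luciferin produced by CYP3A4 (20 nM) dealkylation of Luciferin-PPXE, 25 uM (its KM). NADPH-driven reaction ran 60 min at RT after 10 min compound preincubation; data scaled to 57 uM ketoconazole as 100% inhibition.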

In assay [12] the target is Cytochrome P450 2D6 (Homo sapiens) (UniProt P10635). As to the kind of experiment: qHTS Assay for Inhibitors and Substrates of Cytochrome P450 2D6 (AID 891; active means well fitted curve in the direction sought with a large enough effect; an effect the other way counts as inactive or inconclusive; further: nearly all actives have a fitted effect of over 60% in size; further: potency means the concentration at half of the fitted maximal effect). The conditions noted are these: recombinant CYP2D6, luciferin-ME EGE luminescence; series mostly up to 57.1 µM. The essentials: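 Luminescent read-out of luciferin formed by 5 nM human CYP2D6 demethylating 30 uM Luciferin-ME EGE (Km level) over 60 min at room temperature after NADPH regeneration addition. Data normalized to full inhibition by 1.43 uM quinidine.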

[13] abbreviates: measured here: cell count channel max response.
Setting [14] is: measured here: lipid channel max response.

Records with an inconclusive call do not appear. Active and inactive are the calls of the source. Unless noted, the call rests on the fitted dose curve; in most records, active means well fitted curve in either direction with a large enough effect (not every such curve was filed as active); inconclusive means small, poorly fitted or top-dose-only effect, or another doubt; inactive means flat fitted curve, though single readings scatter.

Chain of Cytochrome P450 1A2 (Homo sapiens) (P05177 whole entry, looked up): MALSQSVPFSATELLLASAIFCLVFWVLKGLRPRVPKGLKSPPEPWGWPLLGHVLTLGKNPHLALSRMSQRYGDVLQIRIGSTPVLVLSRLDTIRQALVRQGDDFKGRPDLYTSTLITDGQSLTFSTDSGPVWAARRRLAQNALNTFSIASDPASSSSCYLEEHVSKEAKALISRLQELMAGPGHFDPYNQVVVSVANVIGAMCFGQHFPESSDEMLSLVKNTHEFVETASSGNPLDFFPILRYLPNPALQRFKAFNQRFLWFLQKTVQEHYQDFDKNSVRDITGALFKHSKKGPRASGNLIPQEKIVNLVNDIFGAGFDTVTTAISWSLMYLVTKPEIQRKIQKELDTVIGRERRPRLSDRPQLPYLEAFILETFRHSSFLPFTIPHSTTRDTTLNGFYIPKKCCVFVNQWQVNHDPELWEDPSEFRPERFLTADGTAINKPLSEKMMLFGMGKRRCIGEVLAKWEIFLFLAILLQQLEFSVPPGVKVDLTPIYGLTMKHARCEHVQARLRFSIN
Chain of Cytochrome P450 3A4 (Homo sapiens) (P08684 whole entry, looked up): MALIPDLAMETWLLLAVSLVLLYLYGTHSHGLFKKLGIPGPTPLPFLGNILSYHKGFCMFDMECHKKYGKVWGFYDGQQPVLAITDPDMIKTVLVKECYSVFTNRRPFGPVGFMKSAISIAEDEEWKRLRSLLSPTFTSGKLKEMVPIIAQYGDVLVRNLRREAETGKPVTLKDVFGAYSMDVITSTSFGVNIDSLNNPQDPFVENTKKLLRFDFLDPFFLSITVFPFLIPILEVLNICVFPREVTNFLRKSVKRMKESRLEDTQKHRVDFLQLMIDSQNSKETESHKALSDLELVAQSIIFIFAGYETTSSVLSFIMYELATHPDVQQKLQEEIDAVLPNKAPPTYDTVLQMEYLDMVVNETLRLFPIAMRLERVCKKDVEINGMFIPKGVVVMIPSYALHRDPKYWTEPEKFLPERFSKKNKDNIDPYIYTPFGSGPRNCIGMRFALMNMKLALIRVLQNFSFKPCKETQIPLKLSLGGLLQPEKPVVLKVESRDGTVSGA
Chain of 3',5'-cyclic-AMP phosphodiesterase 4B (Homo sapiens) (Q07343 whole entry, looked up): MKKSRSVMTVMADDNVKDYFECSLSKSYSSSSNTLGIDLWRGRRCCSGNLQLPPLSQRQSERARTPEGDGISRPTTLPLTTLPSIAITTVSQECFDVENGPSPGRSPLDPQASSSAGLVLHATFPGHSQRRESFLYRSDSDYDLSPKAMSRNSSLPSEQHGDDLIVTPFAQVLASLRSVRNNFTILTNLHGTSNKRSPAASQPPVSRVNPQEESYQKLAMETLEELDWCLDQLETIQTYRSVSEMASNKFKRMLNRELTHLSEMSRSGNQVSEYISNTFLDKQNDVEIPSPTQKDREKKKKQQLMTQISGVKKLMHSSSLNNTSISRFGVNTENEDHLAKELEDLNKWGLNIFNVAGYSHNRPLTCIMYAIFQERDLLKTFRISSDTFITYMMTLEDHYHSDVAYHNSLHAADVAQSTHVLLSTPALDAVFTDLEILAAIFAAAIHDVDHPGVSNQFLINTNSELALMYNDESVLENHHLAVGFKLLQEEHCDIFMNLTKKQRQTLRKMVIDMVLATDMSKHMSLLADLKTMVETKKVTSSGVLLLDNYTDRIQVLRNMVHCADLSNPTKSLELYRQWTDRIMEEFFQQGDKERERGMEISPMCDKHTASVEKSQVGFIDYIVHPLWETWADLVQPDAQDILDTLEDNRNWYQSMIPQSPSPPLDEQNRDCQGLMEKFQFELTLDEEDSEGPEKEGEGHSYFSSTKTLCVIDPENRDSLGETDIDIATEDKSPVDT
Chain of Glucocorticoid receptor (Homo sapiens) (P04150 whole entry, looked up, the tested form may be a part): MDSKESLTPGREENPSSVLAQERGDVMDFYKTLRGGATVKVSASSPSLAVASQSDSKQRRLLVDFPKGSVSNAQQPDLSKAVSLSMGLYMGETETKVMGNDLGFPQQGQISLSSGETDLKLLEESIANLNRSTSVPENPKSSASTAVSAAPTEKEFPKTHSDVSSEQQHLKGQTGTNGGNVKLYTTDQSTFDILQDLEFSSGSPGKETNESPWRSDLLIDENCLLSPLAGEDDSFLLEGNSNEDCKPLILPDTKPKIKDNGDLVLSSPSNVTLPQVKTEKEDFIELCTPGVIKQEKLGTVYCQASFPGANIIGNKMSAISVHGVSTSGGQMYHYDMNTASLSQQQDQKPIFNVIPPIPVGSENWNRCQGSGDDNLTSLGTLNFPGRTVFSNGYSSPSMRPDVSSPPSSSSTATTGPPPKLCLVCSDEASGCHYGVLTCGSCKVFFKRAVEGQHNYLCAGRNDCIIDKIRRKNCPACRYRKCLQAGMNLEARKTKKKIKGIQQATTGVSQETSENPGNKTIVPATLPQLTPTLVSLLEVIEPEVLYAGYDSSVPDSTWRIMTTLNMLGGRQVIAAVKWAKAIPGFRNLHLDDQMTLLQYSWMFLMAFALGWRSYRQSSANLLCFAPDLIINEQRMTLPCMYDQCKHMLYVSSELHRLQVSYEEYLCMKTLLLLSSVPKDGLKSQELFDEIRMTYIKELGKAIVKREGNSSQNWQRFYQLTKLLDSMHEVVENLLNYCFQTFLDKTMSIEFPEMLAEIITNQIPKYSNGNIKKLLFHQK
Chain of Lysosomal acid glucosylceramidase (Homo sapiens) (P04062 whole entry, looked up): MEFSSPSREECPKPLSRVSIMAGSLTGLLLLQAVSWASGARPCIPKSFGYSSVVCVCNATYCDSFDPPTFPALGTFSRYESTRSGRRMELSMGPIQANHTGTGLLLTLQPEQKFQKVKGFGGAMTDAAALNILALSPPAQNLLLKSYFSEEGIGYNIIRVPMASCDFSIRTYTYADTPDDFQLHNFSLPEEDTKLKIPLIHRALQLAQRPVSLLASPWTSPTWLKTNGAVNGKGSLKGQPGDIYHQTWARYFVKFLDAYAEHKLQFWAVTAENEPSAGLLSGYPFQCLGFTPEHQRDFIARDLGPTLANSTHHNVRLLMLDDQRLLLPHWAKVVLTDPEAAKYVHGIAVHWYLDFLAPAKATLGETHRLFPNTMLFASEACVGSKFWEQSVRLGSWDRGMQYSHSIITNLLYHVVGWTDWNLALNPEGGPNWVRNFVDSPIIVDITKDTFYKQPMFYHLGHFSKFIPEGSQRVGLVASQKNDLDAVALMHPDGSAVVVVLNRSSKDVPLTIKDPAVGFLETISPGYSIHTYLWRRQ
Chain of Cytochrome P450 2D6 (Homo sapiens) (P10635 whole entry, looked up): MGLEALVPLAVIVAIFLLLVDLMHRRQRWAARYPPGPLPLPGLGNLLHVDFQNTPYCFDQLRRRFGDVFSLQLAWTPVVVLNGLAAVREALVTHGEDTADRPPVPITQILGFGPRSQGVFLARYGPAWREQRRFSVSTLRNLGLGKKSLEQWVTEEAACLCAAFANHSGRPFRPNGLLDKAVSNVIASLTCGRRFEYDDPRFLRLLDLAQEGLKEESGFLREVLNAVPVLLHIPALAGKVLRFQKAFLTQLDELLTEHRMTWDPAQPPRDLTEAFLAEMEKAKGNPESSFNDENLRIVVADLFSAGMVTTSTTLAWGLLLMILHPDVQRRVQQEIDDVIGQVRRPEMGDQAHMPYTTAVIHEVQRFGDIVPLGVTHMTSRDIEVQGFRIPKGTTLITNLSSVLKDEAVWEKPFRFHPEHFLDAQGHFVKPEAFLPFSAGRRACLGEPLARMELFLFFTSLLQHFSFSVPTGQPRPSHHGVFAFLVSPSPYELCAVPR

For the compound `CN1CCCC2(CCN(C(=O)c3cc(C(F)(F)F)cc(C(F)(F)F)c3)CC2)C1`, the Potency in assay [1] is > 11.4 µM (inactive); in [5], > 46 µM (inactive). In addition, the values for the activity change, negative = inhibition in [2] and in [9] were 5.94% (inactive) and 3.25% (inactive), respectively. For the same compound, the Potency result in assay [3], in assay [6], in [7] and in assay [8] was “inactive” each time. In [4], the activity, negative = inhibition is 4.14% (inactive). In addition, the values for the max response in assay [9] (setting [13]) and in assay [9] (setting [14]) were 17.7% and 23.1%, respectively. In addition, in [10], the outcome was inactive.

For the compound `COC(=O)N1CCC2(CCCN(Cc3nccs3)C2)CC1`, the Potency is > 11.4 µM (inactive) in [1] and > 46 µM (inactive) in assay [5]. Besides, the activity change, negative = inhibition in assay [2] is -9.45% (inactive); in assay [9] it was 5.26% (inactive). The Potency entry in assay [3], in [6], in [7] and in assay [8] was “inactive” in each case. For the same compound, in assay [4], the activity, negative = inhibition is -5.19% (inactive). For the same compound, the figures for the max response in [9] (setting [13]) and in assay [9] (setting [14]) were 2.22% and 10.9%, respectively. Moreover, the result in assay [10] was inactive.

Consider `O=C(c1cccc(F)c1)N1CCC[C@@]2(CCN(c3ccccc3)C2)C1`, for which the Potency in assay [1] was > 11.4 µM (inactive); in assay [5], > 46 µM (inactive). For the same compound, the activity change, negative = inhibition was -6.87% (inactive) in assay [2] and 4.17% (inactive) in assay [9]. The Potency result in [3], in assay [6], in assay [7] and in [8] was “inactive” throughout. For the same compound, the activity, negative = inhibition in [4] is -5.23% (inactive). In addition, the max response in [9] (setting [13]) turned out to be 8.88%; in assay [9] (setting [14]) it was 15.7%. For the same compound, in [10], the result was inactive.

Take `CN1CCCC2(CCN(C(=O)c3cccc(F)c3)CC2)C1`: the Potency was > 11.4 µM (inactive) in [1], 31.6 µM (active) in [3] and > 46 µM (inactive) in assay [5]. Further, the values for the activity change, negative = inhibition in assay [2] and in [9] were -7.14% (inactive) and 0.413% (inactive), respectively. Moreover, in assay [4], the activity, negative = inhibition is 6.64% (inactive). Further, the Potency result in assay [6], in assay [7], in assay [11] and in assay [12] was “inactive” each time. The max response turned out to be 7.52% in assay [9] (setting [13]) and 10.1% in assay [9] (setting [14]). Moreover, in [10], the outcome was inactive.

For `O=C(c1ccncc1)N1CCC2(CCN(Cc3ccncc3)CC2)CC1`, the Potency in [1] was > 11.4 µM (inactive); in assay [5], > 46 µM (inactive). For the same compound, the figures for the activity change, negative = inhibition in assay [2] and in [9] were 7.83% (inactive) and 4.23% (inactive), respectively. Besides, the Potency entry in [3], in assay [6], in assay [7] and in assay [8] was “inactive” in each case. For the same compound, the activity, negative = inhibition in assay [4] is -5.41% (inactive). Also, the max response in assay [9] (setting [13]) came to 14.3%; in assay [9] (setting [14]), 23.1%. The result in assay [10] was inactive.

As for `O=C(c1ccco1)N1CCC2(CCN(Cc3ccccc3)CC2)CC1`, the Potency is > 11.4 µM (inactive) in assay [1], > 46 µM (inactive) in [5], 20 µM (active) in [8] and 3.98 µM (active) in assay [12]. For the same compound, the activity change, negative = inhibition in assay [2] is -4.92% (inactive); in assay [9], -0.6% (inactive). Further, the Potency result in [3], in assay [6], in [7] and in assay [11] was “inactive” each time. The activity, negative = inhibition in assay [4] is -6.84% (inactive). For the same compound, the results for the max response in assay [9] (setting [13]) and in assay [9] (setting [14]) were -0.833% and 1.54%, respectively. For the same compound, the result in [10] was inactive.

As for `COCC(=O)N1CCC2(CCCN(c3ccncc3)C2)CC1`, the Potency in assay [1] is > 11.4 µM (inactive); in [5], > 46 µM (inactive). The results for the activity change, negative = inhibition in assay [2] and in assay [9] were 3.93% (inactive) and 3.88% (inactive), respectively. Further, the Potency entry in assay [3], in [6], in assay [7] and in [8] was “inactive” each time. For the same compound, in assay [4], the activity, negative = inhibition is -8.03% (inactive). Besides, the max response was -7.49% in assay [9] (setting [13]) and 0.42% in assay [9] (setting [14]). For the same compound, in assay [10], the result was inactive.

Values taken from PubChem BioAssay (NCATS).
